Assay outcomes deposited in PubChem by Sanford-Burnham Center for Chemical Genomics.
The list is not random: actives were taken first. Their share in the collection is about 3%.
SENP8 block-1 – blocks the human protease SENP8 | inhibition, % at 10 µM | Q96LD8 | 1.2% of 330,000 active | purified SENP8, Z-RLRGG-aminoluciferin cleavage, luminescence; in the data active = inhibition above about 50%
Target sequence (Q96LD8 whole entry, looked up): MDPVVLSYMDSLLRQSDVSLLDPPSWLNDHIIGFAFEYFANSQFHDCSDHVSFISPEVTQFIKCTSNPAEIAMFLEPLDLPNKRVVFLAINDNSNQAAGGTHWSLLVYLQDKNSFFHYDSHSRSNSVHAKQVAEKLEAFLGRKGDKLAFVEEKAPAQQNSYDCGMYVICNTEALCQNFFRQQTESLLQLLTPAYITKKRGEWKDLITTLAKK
SENP8 block-2 – inhibitors of human SENP8 protease. recombinant SENP8, Nedd8 substrate fluorescence. inhibition, % at 20 µM. 0.64% of 360,000 active. AID 602440; in the data active = inhibition mostly above about 40%, no sharp cut-off; inactive = mostly below about 27%
SENP6 inh – SENP6 protease inhibition; Q9GZR1; inhibition, % at 10 µM; AID 2599; 1.8% of 330,000 active; Recombinant SENP6 catalytic domain, aminoluciferin luminescence;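 active = inhibition above about 50% at the single tested dose, limit read from the data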;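 note: plate controls were DMSO wells with enzyme for no effect and DMSO wells lacking enzyme for full effect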
C8 TRAIL sens – caspase-8 TRAIL sensitization; AID 624354; 1% of 360,000 active; inhibition (viability loss, TRAIL sensitization), % at 10 µM; NB7+C8 cells + TRAIL, ATPlite viability luminescence;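 active = compounds causing at least 50% loss of cell viability in the single-dose screen, relative to plate controls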
PPC-1+TRAIL kill – compounds killing PPC-1 cancer cells with TRAIL present (potentiator screen, no TRAIL-free arm); AID 1443; cell killing (% activity), % at 4 µM or 5 µM; 0.41% of 220,000 active; PPC-1 cells + TRAIL, ATPLite viability luminescence;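 active = cell killing above 50% in the first pass at 4 µM, then a duplicate retest at 5 µM averaging 50% or more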;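 note: plate controls were cells with TRAIL plus DMSO for no effect and medium-only wells lacking cells for full effect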
SENP7 inh – inhibitors of human SENP7 protease | Q9BQF6 | recombinant SENP7, Z-RLRGG-aminoluciferin luminescence, 40 min | inhibition, % at 5 µM | 1.5% of 330,000 active;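 active = inhibition above about 50% at the single test dose, limit read from the data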;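 note: plate controls were DMSO with enzyme for no effect and no enzyme buffer wells for full effect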
Target sequence (Q9BQF6 706-1050 limits assumed): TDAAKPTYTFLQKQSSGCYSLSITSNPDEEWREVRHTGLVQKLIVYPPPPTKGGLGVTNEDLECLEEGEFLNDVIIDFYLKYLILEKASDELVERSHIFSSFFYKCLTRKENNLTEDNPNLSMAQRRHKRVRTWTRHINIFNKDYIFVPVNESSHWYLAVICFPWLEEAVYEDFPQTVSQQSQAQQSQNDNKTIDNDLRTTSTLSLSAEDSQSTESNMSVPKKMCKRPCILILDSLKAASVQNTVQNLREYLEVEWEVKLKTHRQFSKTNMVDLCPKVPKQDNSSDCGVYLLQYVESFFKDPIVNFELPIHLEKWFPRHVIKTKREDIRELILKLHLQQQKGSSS
SENP8 conf – SENP8 (human) inhibition, single concentration confirmation; purified SENP8, Nedd8-AMC/pro-Nedd8 cleavage fluorescence, 30 min; inhibition, % at 25 µM; 15% of 1,400 active; shares compounds with SENP8 block-2; AID 624319; in the data active = inhibition mostly above about 39%, no sharp cut-off; inactive = mostly below about 34%
Starred values were filed as active, the others as inactive; i = inactive; / = not tested or not shown.

SMILES	SENP8 block-1	SENP8 block-2	SENP6 inh	C8 TRAIL sens	PPC-1+TRAIL kill	SENP7 inh	SENP8 conf
O=C(CSc1ccccc1)Nc1ccc(-c2nc3ccccc3[nH]2)cc1	-17.8	-69.6	-12.5	24.1	31.5	23.3	/
O=C(O)c1ccc(Cl)c(S(=O)(=O)NCc2ccco2)c1	-12.5	42.9*	-9.7	-6.2	-13.5	4.3	-7.8
CCN(CC)c1ccc(NC2CC(=O)N(CCc3ccc(OC)cc3)C2=O)cc1 (stereo unspecified)	5.2	73.6*	2.8	3.5	20.7	5.5	41.2
CCCC1CCC(=NNC(=O)CNc2ccc(OC)cc2)CC1 (stereo unspecified)	0.0	59.2*	-6.7	13.2	26.7	-0.1	13.0
CC(=O)Nc1ccc2c(c1)nc(C)n2Cc1ccccc1	-2.7	7.9	-0.2	-6.3	/	-5.3	/
O=C1c2cc(F)ccc2-n2c1nc1ccccc1c2=O	18.7	41.8*	42.8	55.4*	/	24.4	60.5*
CC1CCCN(c2cc(N(C)CCO)c([N+](=O)[O-])c3nonc23)C1 (stereo unspecified)	0.8	48.8*	-5.7	3.0	11.1	1.2	1.2
O=C(COC(=O)c1cc(S(=O)(=O)N2CCOCC2)ccc1Cl)Nc1ccc2c(c1)OCO2	-2.3	44.9*	-7.4	-5.4	-0.9	4.5	10.7
C=C(C(=O)O)C1CCC2(C)CCCC(C)(O)C2C1 (stereo unspecified)	-3.1	47.9*	-7.7	20.2	1.3	-6.3	-0.2
CCn1cc(/C=C/C(=O)Nc2ccn(Cc3c(F)c(F)cc(F)c3F)n2)cn1	13.4	29.2*	6.8	0.0	11.9	1.3	65.6*
O=[N+]([O-])c1cc(F)c2cccnc2c1O	-3.0	52.0*	7.0	14.2	6.3	10.0	92.5*
COc1ccc(CN2C(=O)c3cccnc3C2=O)cc1S(=O)(=O)N(C)c1cccc(C)c1	-6.1	9.5	-15.6	-1.0	/	7.1	/
CCCNC(=O)CN(C)C(=O)c1n[nH]c2ccccc12	1.3	43.0*	-8.6	-9.1	9.3	4.5	14.7
O=[N+]([O-])c1cc(Cl)ccc1NCCNc1ncc(C(F)(F)F)cc1Cl	-0.2	43.3*	-16.7	-3.5	16.2	2.8	12.8
COc1ccc(NC(=O)[C@@H](NC(=O)N2C[C@H]3C[C@@H](C2)c2cccc(=O)n2C3)C(C)C)cc1OC	3.9	45.1*	4.5	-11.3	/	-3.8	10.1
CN(CC(=O)NNC(=O)Cc1ccccc1F)S(=O)(=O)c1ccc(Cl)cc1	-3.2	21.3	-1.3	-17.7	/	-0.9	/
COc1cc(NC(=O)Nc2cccc(Cl)c2)c(C(=O)O)cc1OC	-2.4	i	-19.5	16.5	0.3	-3.5	/
CC(C)[C@@H](C(=O)N[C@@H](CCc1ccc(O)cc1)C(=O)O)N(C)C(=O)[C@H](CO)NC(=O)[C@@H](O)[C@H](N)CCCCCCCCl	/	55.1*	/	11.6	/	/	17.5
O=C(NNc1nc2ccccc2nc1C(F)(F)F)c1ccccc1	-5.3	7.2	-7.3	4.7	-12.2	-8.3	/
Cc1nnc(N/N=C/c2cccc(C(F)(F)F)c2)n1N	2.5	48.9*	3.4	1.7	/	4.1	22.1
CC(=O)Nc1ccc(NC(=O)COC(=O)c2ccc(S(=O)(=O)N(C)c3ccccc3)cc2)cc1	/	-10.2	/	0.1	/	/	/
Cc1c(C(=S)Nc2ccccc2)cnn1-c1ccc([N+](=O)[O-])cc1	-6.5	40.5*	-30.4	-1.5	7.4	-4.9	-0.5
Cc1cc(C)cc(Nc2ccc([N+](=O)[O-])nc2[N+](=O)[O-])c1	1.0	41.0*	6.9	-14.0	3.5	2.3	15.1
O=C(CNC(=O)c1ccccc1F)N/N=C/c1cccs1	-10.7	42.0*	-28.1	-3.7	/	-5.0	11.0
CC(=O)c1ccc(NC(=O)c2noc3c2CCCCC3)cc1	-6.3	3.1	26.0	18.9	-4.2	22.1	/
SMILES	SENP8 block-1	SENP8 block-2	SENP6 inh	C8 TRAIL sens	PPC-1+TRAIL kill	SENP7 inh	SENP8 conf
COc1ccc(OCC(=O)Nc2cccc(-c3nc4ccccc4o3)c2)cc1	4.9	-12.1	-5.8	23.6	41.7	0.2	/
FC(F)(F)Oc1ccc(Nc2nc3ccccc3o2)cc1	4.1	12.6	41.4	1.2	-17.3	23.1	/
COc1ccc(CCNC(=O)C(=O)NCC2OCCN2S(=O)(=O)c2cc(F)ccc2F)cc1 (stereo unspecified)	0.8	3.0	1.4	9.7	/	-3.2	/
Nc1c(Br)cc(Br)c2c1[nH]c(=O)c1ccccc12	/	73.4*	/	-9.4	/	/	11.9
O=[N+]([O-])c1cc(/C=N\Nc2ccccn2)ccc1Cl	-13.4	17.3	-6.5	-6.0	/	-13.1	/
OC[C@@H]1CN(Cc2ccc(-c3ccccc3)cc2)C[C@H](n2cnc3c(N4CCCC4)ncnc32)O1	/	12.9	/	-1.8	/	/	/
CCOC(=O)Cc1csc(NC(=O)c2cc3ccccc3o2)n1	17.9	-23.2	9.9	38.3	14.0	28.7	/
Cc1cc(-c2csc(N)n2)c(C)n1C	6.1	43.1*	0.5	1.0	-6.5	8.7	15.8
Cn1c2ccccc2c(=O)c2ccc(C#Cc3ccccn3)cc21	-12.2	/	13.1	/	/	3.1	/
O=C(c1ncn(Cc2ccccc2)c1C(=O)N1CCc2ccccc2C1)N1CCc2ccccc2C1	-8.2	51.8*	-7.7	4.5	/	-0.6	57.9*
CCOc1ccc(C(=O)Nc2ccccc2NC(C)=O)cc1OCC	1.1	4.9	-8.7	-0.7	-4.7	7.4	/
CCCC(=O)N1CCC1(C)C(=O)NCc1ccccc1SC (stereo unspecified)	/	10.9	/	-12.6	/	/	/
CCC(CO)Oc1cc(NCc2ccncc2)c2ncn(C(C)C)c2c1 (stereo unspecified)	5.6	41.3*	6.0	5.2	/	3.5	28.7
CN1CCc2c(sc(NC(=O)Cc3ccccc3)c2C(N)=O)C1	-0.9	-64.8	-20.3	-15.2	/	-7.3	/
Cc1ccc(Cn2cc(/C=C/C(=O)O)c(-c3ccccc3)n2)cc1	-5.6	43.0*	-34.2	21.9	12.3	3.5	8.8
CCOc1ccc(OCC(=O)OC(C)C(=O)NC2CCCC2)cc1 (stereo unspecified)	-5.5	13.5	4.7	-5.9	/	9.9	/
COCCCN1C(=O)C(=O)/C(=C(/O)c2ccc(S(=O)(=O)N3CCCCC3)cc2)C1c1ccc(O)cc1 (stereo unspecified)	4.0	45.4*	17.7	2.4	/	8.1	12.1
C[n+]1cccc2cccc([O-])c21	/	95.8*	/	-26.8	5.6	/	58.0*
COc1cccc(OC)c1C(=O)NCCNc1nc2cc(C)cc(C)c2cc1C#N	/	-426.4	/	3.8	/	/	/
